# Measured values from PubChem BioAssay (NCATS).
# Unmarked numbers belong to inactive results. The rule behind the calls is not given here.
# Test system: HIV-1 nucleocapsid protein NCp7 (binding to TG oligonucleotide)
# Assay: HIV Nucleocapsid (AID 346);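 note: potency is for inhibitors that block NC binding and lower polarization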
# Conditions: HIV-1 NC / fluorescein-TGTGTGTG probe, fluorescence polarization
# Method in brief: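 NCp7 100 nM + fluorescein TG4xF 10 nM; Hepes pH 7.5/250mM NaCl/1uM ZnCl2/0.004% PEG 20000; 1 hr RT; FP, 45 s exposure; oligo-only wells as negative control.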
# Potency is the fitted concentration of half-maximal effect.
row,SMILES,Potency [µM]
1,COc1cccc(Nc2ncc3nc(-c4ccc(Cl)cc4)c(=O)n(C[C@H]4CCCO4)c3n2)c1,> 20
2,COc1ccc(NC(=O)N2CC[C@@]3(CCCN(C(C)=O)C3)C2)cc1,> 20
3,Cn1cccc1C(=O)N1CCC2(CC1)CCN(c1ncccn1)CC2,> 20
4,FC(F)(F)c1cc(CN2CC3(CCNCC3)C2)cc(C(F)(F)F)c1,> 20
5,CN(C)c1ccc(-c2nc(N3CCNCC3)c3ccccc3n2)cc1,> 20
6,COc1ccc(-c2nc3cnc(N4CCNCC4)nc3n(Cc3cccs3)c2=O)cc1,> 20
7,CN1CCCC2(CCN(C(=O)c3cc(C(F)(F)F)cc(C(F)(F)F)c3)CC2)C1,> 20
8,c1ccc(-c2cccc(N3CC[C@@]4(CCCNC4)C3)c2)cc1,> 20
9,COc1ncc2ncc(=O)n(C3CC3)c2n1,> 20
10,O=c1cnc2cnc(N3CCNCC3)nc2n1Cc1cccs1,> 20
11,O=c1c(-c2ccc(Cl)cc2)nc2cncnc2n1Cc1ccccc1,> 20
12,COc1ccccc1CNc1ncncc1-c1ccccc1CN(C)C,> 20
13,COc1ncc2nc(CCc3ccccc3)c(=O)n(Cc3ccc(F)cc3)c2n1,> 20
14,FC(F)(F)c1ccccc1-c1nc(N2CCOCC2)c2ccccc2n1,> 20
15,N#Cc1ccccc1-c1ccc2ncnc(N3CCNCC3)c2c1,> 20
